# Where “and” joins values, the source holds several entries; their conditions need not be identical. Equal values may be shown once. About 2,800 (0.76%) of roughly 370,000 compounds were called active. Cut-off read from the data, not from the text of the source: active = inhibition above about 21%; inactive = the rest. The entries come from a sample that favours actives as a whole. Where a structure was tested more than once in an assay, its records may differ in their call.
# Biological target: E3 ubiquitin-protein ligase UHRF1 (Homo sapiens) (UniProt Q96T88)
# Sequence (Q96T88 whole entry, looked up, the tested form may be a part): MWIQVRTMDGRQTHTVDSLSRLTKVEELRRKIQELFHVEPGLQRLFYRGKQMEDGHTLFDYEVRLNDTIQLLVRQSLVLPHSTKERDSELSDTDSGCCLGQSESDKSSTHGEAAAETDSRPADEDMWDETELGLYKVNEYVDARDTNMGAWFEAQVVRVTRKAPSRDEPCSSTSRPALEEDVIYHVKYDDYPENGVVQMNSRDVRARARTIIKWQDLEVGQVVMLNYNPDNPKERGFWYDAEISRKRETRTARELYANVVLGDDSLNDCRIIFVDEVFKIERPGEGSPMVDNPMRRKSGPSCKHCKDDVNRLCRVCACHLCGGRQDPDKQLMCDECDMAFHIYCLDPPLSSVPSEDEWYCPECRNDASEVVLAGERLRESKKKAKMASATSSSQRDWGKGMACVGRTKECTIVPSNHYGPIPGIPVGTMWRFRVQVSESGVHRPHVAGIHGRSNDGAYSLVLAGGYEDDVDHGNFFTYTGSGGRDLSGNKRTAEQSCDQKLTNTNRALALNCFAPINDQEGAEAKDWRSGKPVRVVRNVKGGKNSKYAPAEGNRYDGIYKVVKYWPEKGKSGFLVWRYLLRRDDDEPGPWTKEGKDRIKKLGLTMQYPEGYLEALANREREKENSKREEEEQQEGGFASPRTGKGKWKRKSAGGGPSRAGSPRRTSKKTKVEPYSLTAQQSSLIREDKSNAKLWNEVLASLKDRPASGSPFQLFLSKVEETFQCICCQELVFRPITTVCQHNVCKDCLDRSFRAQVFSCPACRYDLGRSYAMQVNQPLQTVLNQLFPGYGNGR
# Assay: blockers of UHRF1 binding to methyl-oligo – biochemical, TR-FRET, human UHRF1, single concentration, counter-screen for MBD2 inhibitor project, primary screen (AID 687016);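 note: UHRF1 SRA domain binding a hemimethylated CpG hairpin DNA probe; 0% = median of test compound wells and 100% = reference inhibitor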
# Details: UHRF1 binding to methylated oligo, at 4.4 µM, stronger effect = higher value
row,Compound,inhibition
1,C=CCc1cccc2cc(C(=O)NC3CCCC3)c(=O)oc12,2.45% (inactive)
2,O=C(NCCCc1ccccc1)[C@H](Cc1ccccc1)NC1(C(=O)NCCc2c[nH]c3ccccc23)CCC1,0.93% (inactive)
3,CC(=O)C1(C(=O)Nc2nccs2)CC(c2ccccc2C(F)(F)F)=NO1 (configuration not stated),-0.55% (inactive)
4,Cc1ccc(-c2nc3ccc(Br)cn3c2Cc2ccccc2C(F)(F)F)cc1,2.47% (inactive)
5,Cc1cc([N+](=O)[O-])nn1CCCC(=O)Nc1cccnc1Cl,1.45% (inactive)
6,COCCN(C(=O)c1ccco1)c1nnc(-c2ccc(OC)cc2)s1,-1.02% (inactive)
7,CCCCn1c(N)c(N(CC(C)C)C(=O)c2ccc(Br)o2)c(=O)[nH]c1=O,0.08% (inactive)
8,Cc1ccc(C2=CCN(C)C(=O)N2c2ccc(Cl)cc2)cc1,-4.14% (inactive)
9,COC(=O)c1nc(NC(=O)c2ccc(C(C)(C)C)cc2)n[nH]1,87.5% (active)
10,O=C(Nc1cc(Cl)cc(Cl)c1)OCCN1CCCC12CCC(c1ccccc1)CC2 (configuration not stated),-2.5% (inactive)
11,O=C(CNC(=O)c1ccccc1F)OCC(=O)c1c[nH]c2ccccc12,-1.49% (inactive)
12,COC(=O)C1CN(CC(C)C)CCS(=O)(=O)N1Cc1ccc(C)cc1 (configuration not stated),1.11% (inactive)
13,CC(OC(=O)/C=C/c1ccccc1)C(=O)Nc1ccc(C(N)=O)cc1 (configuration not stated),-0.02% (inactive)
14,CCOC(=O)[C@]12CCCCC/C=C\1N(Cc1ccc(OC)cc1)C(=O)[C@H]2CC(=O)N1CCOCC1,-3.09% (inactive)
15,Cc1ccc(NC(=O)Cn2sc3ccccc3c2=O)cc1,-0.79% (inactive)
16,Cc1ccc(S(=O)(=O)NCCC(=O)NNC(=O)C2COc3ccccc3O2)cc1 (configuration not stated),-3.3% (inactive)
17,Cc1c(NC(=O)c2cccnc2)c(=O)n(-c2ccccc2)n1C,23.3% (active)
18,CCCC(C(=O)OCCN(CC)CC)(c1ccccc1)c1ccccc1,0% (inactive)
19,CCOc1ccc(N(CC(=O)NCCc2ccc(F)cc2)S(=O)(=O)c2ccccc2)cc1,16.8% (inactive)
20,COc1ccc(CCN2C(=O)N(c3ccc(OC)cc3)C(=O)C2CC(=O)Nc2ccc(OC)cc2)cc1 (configuration not stated),37.7% (active)
21,COC(=O)[C@]12C[C@H](CC(=O)NCCc3ccccc3OC)C(=O)N(Cc3ccco3)C1=C[C@H](C(C)C)O[C@@H]2C1CC1,3.75% (inactive)

row,Compound,inhibition
1,O=C(NCc1ccco1)c1ccc([N+](=O)[O-])cc1Cl,2.58% (inactive)
2,C=CCN1C(=O)[C@H](CC(=O)NCCCN2CCCC2=O)[C@@]2(C(=O)OCC)CCCC=C12,1.86% (inactive)
3,COCC(=O)N(C)C[C@H]1Oc2cc(Br)ccc2S(=O)(=O)N([C@H](C)CO)C[C@H]1C,0.32% (inactive)
4,COc1ccc(C(=O)NNc2cc(C)nc(NNC(=O)c3ccc(OC)cc3)n2)cc1,20.7% (active)
5,CC(=O)c1ccccc1NC(=O)COC(=O)C1COc2ccccc2O1 (configuration not stated),6.15% (inactive)
6,COC(=O)CC1CCc2cc(C)cc(C(CC(C)C)NC(=O)[C@H](CC(C)C)NC(=O)OCc3ccccc3)c2O1 (some centres not stated),4.14% (inactive)
7,CCCCNS(=O)(=O)c1ccc(S(=O)(=O)n2cnc3ccccc32)cc1,20.7% (active)
8,Oc1ccc(/C=C/c2c(F)cccc2F)c2cccnc12,-8.09% (inactive)
9,CCCc1nc2c3ccccc3ccn2c1Cc1ccccc1C(F)(F)F,22.9% (active)
10,C[C@H]1CCC/C=C/C(=O)c2c(O)cc(O)cc2CC(=O)O1,0.98% (inactive)
11,C[C@H](C(=O)N(C)c1ccccc1)[C@@H](O)c1ccc(Cl)cc1,-0.97% (inactive)
12,Cc1ccccc1NC(=O)Cn1nnc(-c2ccccc2F)n1,-2.25% (inactive)
13,O=C(CN1CCCCCC1)Nc1c(Cl)cc(Cl)cc1Cl,-0.79% (inactive)
14,COc1ccccc1Cc1c(-c2ccc(F)cc2)nc2ccc(C)cn12,11.5% (inactive)
15,COc1ccc(C(=O)NCCSc2ccccc2C)cc1,0.98% (inactive)
16,O=C(Cn1c[n+](CC(=O)c2ccc([N+](=O)[O-])cc2)cn1)c1ccc([N+](=O)[O-])cc1,50.5% (active) and -2.04% (inactive)
17,CCC(C)C(=O)Nc1cc([N+](=O)[O-])ccc1Cl (configuration not stated),-0.24% (inactive)
18,CN(C)S(=O)(=O)c1cccc(C(=O)N/N=C\c2ccco2)c1,-2.24% (inactive)
19,CCN(CCO)C(=S)Nc1cc(C(=O)OC)ccc1C(=O)OC,2.08% (inactive)
20,COC(=O)[C@]12C[C@H](CC(=O)NCc3ccccc3)C(=O)N(CCC3=CCCCC3)C1=C[C@H](C(C)C)O[C@@H]2C1CC1,3.6% (inactive)
21,Cc1nc(SCC(=O)NC2CCCCC2C)c(C#N)c(C)c1C (configuration not stated),3.02% (inactive)

row,Compound,inhibition
1,C=C1c2c(Cl)ccc(O)c2C(O)=C2C(=O)[C@]3(O)C(O)=C(C(N)=O)C(=O)[C@@H](N(C)C)[C@@H]3[C@@H](O)C12 (some centres not stated),58.9% (active)
2,CN(C)CCn1c(=S)[nH]c2ccc(Cl)cc2c1=O,-4.42% (inactive)
3,Cc1cc(C(=O)Nc2ccc(C)c(S(=O)(=O)N3CCOCC3)c2)c2ccccc2n1,6.42% (inactive)
4,N#CCC[C@H]1CC[C@]2(CCCN(Cc3ccc(Cl)cc3)C2)O1,3.52% (inactive)
5,CN(C)[C@@H]1C(=O)C(C(N)=O)=C(O)[C@@]2(O)C(=O)C3=C(O)c4c(O)ccc(Cl)c4[C@@H](O)[C@H]3C[C@@H]12,35.1% (active)
6,Cc1ccc(S(=O)(=O)N(CC(=O)NN=C2CCN(C)CC2)c2ccc(F)cc2)cc1,-0.56% (inactive)
7,CC(=O)N1CCCN(C2=Nc3ccccc3Sc3ccccc32)CC1,11.8% (inactive)
8,CCCCCC(=O)Nc1ccc(-c2cn3cccnc3n2)cc1,23.5% (active)
9,O=C(NCCOc1ccccc1F)Nc1ccc(Br)cc1,4.11% (inactive)
10,COc1ccc(NC(=O)CSc2nc3ccccc3c(=O)n2C)cc1,40.1% (active)
11,FC(F)(F)c1cccc(Cn2ccc3ccc(-c4ccc5ccn(Cc6ccccc6)c5c4)cc32)c1,0.27% (inactive)
12,COc1ccc(CCNC(=O)CSc2nc3c([nH]2)c(=O)n(C)c(=O)n3C)cc1,-0.65% (inactive)
13,O=C(Cc1cccs1)NCc1cccc(C(F)(F)F)c1,2.41% (inactive)
14,O=c1ccc2c(-c3ccccc3S(=O)(=O)O)c3ccc(O)c(O)c3oc-2c1O,82.5% (active)
15,Oc1c(CN2CCOCC2)ccc(CN2CCOCC2)c1O,25.4% (active)
16,Cc1noc(C)c1NC(=O)Nc1ccc2c(c1)C(=O)N([C@H](C)CO)C[C@H](C)[C@@H](CN(C)C(=O)Nc1ccc(C(F)(F)F)cc1)O2,-2.17% (inactive)
17,CCCCNC(=O)C[C@@H]1C(=O)N(CCc2ccc(Cl)cc2)C2=CCCC[C@]21C(=O)OCC,-3.97% (inactive)
18,CCN(CC)Cc1nc2sc(C)c(C)c2c(=O)[nH]1,2.13% (inactive)
19,COc1cccc(/C=C2\CC3(OC(C)=O)CCCN2C3)c1 (configuration not stated),-1.67% (inactive)
20,O=C(CN1CCCc2ccccc21)NCc1ccc(F)cc1,-2.07% (inactive)
21,CC(=O)Nc1ccc(OC[C@@H](O)CN2CCC(C(O)(c3ccccc3)c3ccccc3)CC2)cc1,1.32% (inactive)

row,Compound,inhibition
1,CCOc1ccc(NC(=O)c2ccc(CSc3nnnn3C)cc2)cc1,-0.48% (inactive)
2,COc1ccc(C(=O)OCCN(C)C2CN(Cc3cn(Cc4cccc(C)c4)nn3)S(=O)(=O)C2)cc1OC (configuration not stated),13.8% (inactive)
3,COc1ccc(-c2ccc(CN3C(CC(C)C)C(=O)N(Cc4cn(CC5CCCCC5)nn4)CCS3(=O)=O)cc2)cc1 (configuration not stated),1.54% (inactive)
4,CCOc1ccc(N(CC(=O)Nc2c(C)n(C)n(-c3ccccc3)c2=O)S(=O)(=O)c2ccc(Cl)s2)cc1,-0.95% (inactive)
5,Cc1ccc(S(=O)(=O)N(CC(=O)N/N=C/c2ccc(F)cc2)c2cccc3cccnc23)cc1,24.1% (active)
6,COc1ccc(C2Nc3ccccc3C(=O)N2Cc2cccs2)cc1COc1c(C)cccc1C (configuration not stated),1.56% (inactive)
7,CCOC(=O)CSc1nc(N2CCOCC2)c2c(c1C#N)CC(C(C)C)OC2 (configuration not stated),1.09% (inactive)
8,COc1ccc(Cl)cc1NC(=O)CCS(=O)(=O)c1ccc(Br)cc1,45.2% (active)
9,O=S1(=O)c2ccc(N3CCN(Cc4ccccc4F)CC3)cc2Oc2ccccc2CN1Cc1cn(Cc2ccc(Cl)cc2)nn1,3.23% (inactive)
10,COc1ccc(OC)c(S(=O)(=O)Nc2cccc(-c3ccc4nncn4n3)c2)c1,-0.61% (inactive)
11,O=C(Nc1ccc(F)cc1)c1cccnc1N1CCOCC1,-3.63% (inactive)
12,C=CCN1[C@H](CC(C)C)COc2cccc(N3CCCC3)c2S1(=O)=O,-0.17% (inactive)
13,COc1nc(Oc2ccc(=O)n(C)n2)nc(N(C)C)n1,-0.4% (inactive)
14,COC(=O)[C@@]12CCCCC3=C1N(CCC3)C(=O)[C@H]2CC(=O)NCc1cccc2ccccc12,-1.21% (inactive)
15,COc1ccc(N2CCN(CCNS(=O)(=O)c3ccc(C(C)(C)C)cc3)CC2)cc1,0.26% (inactive)
16,CCC(C(=O)OC)n1cnc2scc(-c3ccc(C)cc3)c2c1=O (configuration not stated),0.64% (inactive)
17,CC(C)CSc1nnc(-c2cccnc2)n1Cc1ccccc1,-0.61% (inactive)
18,Cc1cc([N+](=O)[O-])nn1Cc1ccc(F)cc1,20.9% (active)
19,CCCC(=O)OCC(=O)Nc1cc(Cl)ccc1[N+](=O)[O-],-3.24% (inactive)
